# Results filed as inconclusive are left out. A call without a number means that no potency is given here. A number with no mark means an inactive call. Active and inactive are the calls of the source. The call rests on the fitted dose curve; in most records, active means well fitted curve in the direction sought with a large enough effect; inconclusive means small, poorly fitted or top-dose-only effect, or another doubt; inactive means no such curve, though single readings can be large; an effect the other way counts as inactive or inconclusive.
# Experiments:
# [1] = BET inhibitor-based combinations targeting novel dependencies in MECOM-rearranged (r) AML: SET-2 cell line (AID 2202231); conditions: SET-2 AML cells viability, CellTiter-Glo luminescence, 48 h; viability: active compounds read low, concentration not given here; further: nearly all actives have a fitted effect of over 35% in size
# Summary of the method: (§1)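 500 cells/well; 11-pt dose curve; 48 h, standard incubator; CellTiter-Glo luminescence after 15 min RT; DMSO/empty-well normalization; AUC plus Z-AUC (mean-centered within each line).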
# [2] = BET inhibitor-based combinations targeting novel dependencies in MECOM-rearranged (r) AML: HNT-34 cell line (AID 2202234); conditions: HNT-34 AML viability, CellTiter-Glo luminescence, 48 h; series mostly up to 46 µM; further: nearly all actives have a fitted effect of over 35% in size
# Summary of the method: (§2)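 Cells were plated at 500 per well and exposed to each drug across an 11-point dose range for 48 hr at standard incubator conditions. Viability was read by CellTiter-Glo luminescence, and activity was expressed as AUC and per-cell-line Z-transformed AUC.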
# [3] = BET inhibitor-based combinations targeting novel dependencies in MECOM-rearranged (r) AML: UCSD-AML1 cell line (AID 2202235); conditions: UCSD-AML1 AML cells viability, CellTiter-Glo, 48 h; series mostly up to 46 µM; further: nearly all actives have a fitted effect of over 40% in size
# Summary of the method: as §2
# [4] = BET inhibitor-based combinations targeting novel dependencies in MECOM-rearranged (r) AML: AML-191 cell line (AID 2202236; further: nearly all actives have a fitted effect of over 35% in size); conditions: AML-191 viability, CellTiter-Glo luminescence, 48 h; series mostly up to 46 µM
# Summary of the method: as §1
# [5] = BET inhibitor-based combinations targeting novel dependencies in MECOM-rearranged (r) AML: AML-194 cell line (AID 2202237; further: nearly all actives have a fitted effect of over 40% in size); conditions: AML-194 (MECOM-r AML) viability, CellTiter-Glo, 48 h; series mostly up to 46 µM
# Summary of the method: as §1
# [6] = BET inhibitor-based combinations targeting novel dependencies in MECOM-rearranged (r) AML: MV-4-11 cell line (AID 2202233); conditions: MV-4-11 AML viability, CellTiter-Glo luminescence, 48 h; series mostly up to 46 µM; further: nearly all actives have a fitted effect of over 45% in size
# Summary of the method: as §2
# Potency means the concentration at half of the fitted maximal effect.
compound,measurement,setting,value
C=C1CCC[C@]2(C)C=C3OC(=O)C(C)=C3C[C@@H]12,viability,[1],112%
same,Potency,[2],inactive
same,Potency,[3],inactive
same,Potency,[4],inactive
same,Potency,[5],inactive
CCC(=O)O[C@]1(C(=O)CO)CC[C@H]2[C@@H]3CCC4=CC(=O)CC[C@]4(C)[C@H]3CC[C@@]21C,viability,[1],101%
same,Potency,[6],inactive
same,Potency,[3],inactive
same,Potency,[5],inactive
C[C@H]1CN(C2COC2)CCN1c1ccc(Nc2cc(-c3ccnc(N4CCn5c(cc6c5CC(C)(C)C6)C4=O)c3CO)cn(C)c2=O)nc1,viability,[1],121%
same,Potency,[6],14.8 µM (active)
same,Potency,[3],inactive
same,Potency,[5],inactive
C[C@H](NC(=O)[C@H]1NCC[C@@H]1O)c1ccc(-c2noc(CCC3CCCC3)n2)cc1,outcome,[1],inactive; activator; fitted 0.0033 uM
same,Potency,[6],inactive
same,Potency,[3],inactive
same,Potency,[4],20.9 µM (active)
same,Potency,[5],inactive
Clc1cccc(C(c2ccc3nc[nH]c3c2)n2ccnc2)c1 (centres undefined),viability,[1],113%
same,Potency,[2],inactive
same,Potency,[3],inactive
same,Potency,[5],inactive
CCN(C(=O)c1ccccc1OC)c1cc2c(cc1N1CCNC[C@H]1C)n(C)c(=O)n2C,viability,[1],119%
same,Potency,[6],inactive
same,Potency,[3],inactive
same,Potency,[5],inactive
COc1cc(C)c(/C=C/C(C)=C/C=C/C(C)=C/C(=O)O)c(C)c1C,viability,[1],101%
same,Potency,[6],5.9 µM (active)
same,Potency,[3],inactive
same,Potency,[5],inactive
O=C1OC(COc2ccccc2[N+](=O)[O-])CC1Cc1ccccc1 (centres undefined),viability,[1],112%
same,Potency,[2],inactive
same,Potency,[3],inactive
same,Potency,[4],inactive
same,Potency,[5],inactive
CC(/C=C/[C@@H]1C[C@]1(C)c1ccc2c(c1)C(C)(C)CCC2(C)C)=C\C(=O)O,viability,[1],110%
same,Potency,[2],18.6 µM (active)
COc1cc(OC)c(NC(=O)Nc2cc(C)on2)cc1Cl,viability,[1],115%
same,Potency,[2],inactive
same,Potency,[3],inactive
same,Potency,[4],inactive
same,Potency,[5],inactive
FC(F)(F)c1ccc(CNc2ccc(Cc3c[nH]c4ncc(Cl)cc34)cn2)cn1,viability,[1],110%
same,Potency,[6],0.934 µM (active)
same,Potency,[3],inactive
same,Potency,[5],inactive
C=CC(=O)Nc1cc(N2CCN(CC)CC2)ccc1Nc1cc(N(C)C(=O)Nc2c(Cl)c(OC)cc(OC)c2Cl)ncn1,viability,[1],112%
same,Potency,[6],20.9 µM (active)
same,Potency,[4],inactive
same,Potency,[5],inactive
Cc1cc(Nc2cc(N)ncn2)c(=O)n2c1C(=O)NC21CCCCC1,viability,[1],117%
same,Potency,[6],8.11 µM (active)
same,Potency,[3],inactive
same,Potency,[5],inactive
O=C1NC(=O)/C(=C\c2ccc(-c3ccc(F)cc3)o2)S1,Potency,[1],20.9 µM (active)
same,Potency,[6],inactive
same,Potency,[4],inactive
same,Potency,[5],inactive
CN1CCN(C(=O)[C@H]2[C@@H](C(=O)O)[C@H]3CC[C@@H]2O3)CC1,viability,[1],113%
same,"viability, % of control",[6],111% [at 8.46 µM]
same,viability (% of control),[3],104% [at 8.46 µM]
same,viability (% of control),[4],93.9% [at 8.46 µM]
same,viability (% of control),[5],96.1% [at 8.46 µM]
COc1ccc(C(=O)N2CCN(C(=O)/C=C/c3ccc(Br)cc3)CC2)cc1,viability,[1],111%
same,Potency,[6],11.8 µM (active)
same,Potency,[3],inactive
same,Potency,[4],inactive
same,Potency,[5],inactive
Cc1cc(-c2ccc(CC(=O)Nc3ccc(-c4cccnc4)cc3)cc2)ccn1,Potency,[1],16.6 µM (active)
same,Potency,[6],13.2 µM (active)
same,Potency,[4],9.34 µM (active)
Cc1nc(NC(=O)N2CCC[C@H]2C(N)=O)sc1-c1csc(C(C)(C)C)n1,viability,[1],98.3%
same,Potency,[2],inactive
same,Potency,[4],16.6 µM (active)
C[C@H](Nc1nc(N[C@H](C)C(F)(F)F)nc(-c2cccc(Cl)n2)n1)C(F)(F)F,viability,[1],120%
same,Potency,[2],inactive
same,Potency,[3],inactive
same,Potency,[4],inactive
same,Potency,[5],inactive
Nc1nc(F)nc2c1ncn2[C@@H]1O[C@H](COP(=O)(O)O)[C@@H](O)[C@@H]1O,Potency,[1],3.72 µM (active)
same,Potency,[6],11.8 µM (active)
same,Potency,[3],1.18 µM (active)
same,Potency,[4],3.32 µM (active)
same,Potency,[5],4.17 µM (active)
CCn1c(=O)c2c(nc(/C=C/c3ccc(OC)c(OC)c3)n2C)n(CC)c1=O,viability,[1],107%
same,Potency,[2],inactive
same,Potency,[3],inactive
same,Potency,[4],inactive
same,Potency,[5],inactive
O=C(/C=C/c1cccnc1)NCCCCC1CCN(C(=O)c2ccccc2)CC1,viability,[1],119%
same,Potency,[6],0.0209 µM (active)
same,Potency,[5],inactive
Cc1cc(O)c(-c2ccc([C@@H](C)CN)cc2)c2c1[nH]c(=O)c1sccc12,Potency,[1],0.372 µM (active)
same,Potency,[2],0.0417 µM (active)
same,Potency,[4],0.0833 µM (active)
CCc1cc(/C(C)=N/OCc2ccc(C3CCCCC3)c(C(F)(F)F)c2)ccc1CN1CC(C(=O)O)C1,Potency,[1],16.6 µM (active)
same,Potency,[6],8.33 µM (active)
same,Potency,[3],inactive
same,Potency,[5],inactive
C=CC[C@@H]1/C=C(\C)C[C@H](C)C[C@H](OC)[C@H]2O[C@@](O)(C(=O)C(=O)N3CCCC[C@H]3C(=O)O[C@H](/C(C)=C/[C@@H]3CC[C@@H](O)[C@H](OC)C3)[C@H](C)[C@@H](O)CC1=O)[C@H](C)C[C@@H]2OC,viability,[1],51.4%
same,Potency,[2],23.5 µM (active)
same,Potency,[3],26.3 µM (active)
same,Potency,[4],18.6 µM (active)
same,Potency,[5],20.9 µM (active)
NC1=N[C@@]2(c3cc(NC(=O)c4ccc(F)cn4)ccc3F)COC[C@H]2CS1,viability,[1],112%
same,Potency,[2],inactive
same,Potency,[3],inactive
same,Potency,[4],inactive
same,Potency,[5],inactive

# Reference: PubChem BioAssay (NCATS)
